# The list is not random: actives were taken first. Their share in the collection is about 3.3%.
# HCV inh = HCV inhibition; Huh7.5.1 HCVcc-Cre infection, luciferase reporter, 44 h; Potency, µM (titrated, usually from 41.8 µM), without a hit: at the top dose activity change, negative = inhibition, hits mostly inhibitors; 3.4% of 340,000 active; active means well fitted inhibition curve with a large enough effect; inconclusive means small, poorly fitted or top-dose-only effect, or another doubt; inactive means no such curve, though single readings can be large or run the other way
#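 1,000 cells/well; 4 h culture; + compound; + HCVcc-Cre (~0.5 moi); 44 h; luciferase substrate, RT 15 min; read 15 sec.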
# VACV Venus inh = vaccinia inhibition (Venus reporter); Vaccinia virus Venus reporter expression, fluorescence; Potency, µM (series often up to 36.5 µM), inactives show at the top dose activity change, negative = inhibition, most hits filed as inhibitors; 0.46% of 330,000 active; AID 720580; calls by dose curve; tested in A549 cells; further: nearly all actives have a fitted effect of over 30% in size
# VACV mCherry inh = inhibitors of vaccinia virus infection (mCherry reporter signal). Vaccinia virus mCherry reporter infection, fluorescence. Potency, µM (titrated, usually from 36.5 µM), inactives show top-dose activity change, negative = inhibition, usual class: inhibitors. 0.63% of 310,000 active. AID 720579; calls by dose curve; tested in A549 cells; further: nearly all actives have a fitted effect of over 35% in size
# Starred values were filed as active, the others as inactive; i = inactive; ? = inconclusive; . = no result shown; ! = not active in a repeat; [ ] = remark or other dose. On the % scale 0 is the no-effect control and ±100 the full control effect; potency means the concentration at half of the fitted maximal effect.
SMILES,HCV inh,VACV Venus inh,VACV mCherry inh
Cc1nc(SC(C)C(=O)NCC2CCCO2)c2cc(-c3ccccc3)sc2n1 (stereo not drawn),3.8%,-1.8%,5.01µM*
COc1cc(C(=O)Nc2nc3ccccc3[nH]2)ccc1OC(F)F,8.91µM*,-23.7%,-6.7%
COc1ccccc1-c1nnc(SCC(=O)NC2CCCCC2)o1,15.6%,?,11.2µM*
O=C(Cn1nnc2ccccc21)N/N=C/c1ccco1,5.9%,-6.8%,i
CCC1CN(CCC(=O)NC2CCOC(C)(C)C2)Cc2cc(OC)ccc2O1 (stereo not drawn),.,3.4%,-6.9%
CCCOc1ccc(F)cc1-c1cc(C(=O)NCc2ccco2)[nH]n1,.,-23.2%,-14.6%
COc1cc(OC)c(-c2nn3c(-c4n[nH]c5c4CCC5)nnc3s2)cc1OC,.,?,7.08µM*!
Oc1c(C(c2ccco2)N2CCN(C(c3ccccc3)c3ccccc3)CC2)sc2ncnn12 (stereo not drawn),14.1µM*,-19.2%,-7.3%
CCCc1nc2ccccc2n2c(-c3cccc(C)c3)c3c(=O)n(C)c(=O)n(C)c3c12,.,-5.6%,-13.6%
CCc1ccc(NC(=O)CC2C(=O)N(c3ccc(OC)cc3)C(=O)N2Cc2ccc(OC)cc2)cc1 (stereo not drawn),.,-15.7%,i
c1csc(Cc2nn3c(-c4n[nH]c5c4CCC5)nnc3s2)c1,?,-18.9%,?
CCOc1ccc(NC(=O)c2cc(S(=O)(=O)N3CCC(C)CC3)cn2C)cc1,.,3.5%,-5.6%
CC1=C(C(=O)NC2CCCc3c2cnn3-c2cccc(C)c2C)OCCO1 (stereo not drawn),3.55µM*,-29.8%,-23.1%
O=C(NCC(=O)N1CCN(c2ccccc2)CC1)c1cccs1,19.4%,.,.
CCCOC(=O)c1[nH]c2c(c1C)C(=O)CC(c1ccc(OC)c(OC)c1)C2 (stereo not drawn),-28.6%,-0.8%,-9.2%
O=C(CNC(=O)c1cccc(Br)c1)N/N=C/c1cn[nH]c1-c1ccccc1,2.1%,-21.1%,i
Cc1cc(C)nc(SCc2nnc(SCC(=O)N3CCCc4ccccc43)n2C)n1,11.2µM*,0.3%,-5.1%
CCC(C(=O)NCCCN1CC(C)CC(C)C1)n1ncn2c(cc3occc32)c1=O (stereo not drawn),-17.5%,.,.
CCc1ccc(/C=C2/Sc3ccccc3N(CC(=O)NCC3CCCO3)C2=O)cc1 (stereo not drawn),10µM*,.,.
COc1ccc(CCC(=O)Nc2ccc(-c3noc(-c4ccc(OC)c(OC)c4)n3)cc2)cc1,-27.2%,.,.
CCCCc1ccc(NC(=O)CSc2nc(=O)n(CCN(CC)CC)c3c2CCC3)cc1,?,-27.5%,?
COc1ccc(S(=O)(=O)NCCc2sc(-c3ccccc3)nc2C)cc1F,.,-1.2%,-2.6%
CCCN1CCN(C(=O)c2cc(COc3ccc(F)cc3F)on2)CC1,.,-18.5%,-5.6%
O=C(NCC1CCC2(CCN(Cc3ccc4ncccc4c3)CC2)O1)C1CCCO1 (stereo not drawn),.,-12.8%,i
COc1ccc2nc(Nc3nc(CSc4nnc(C)s4)cc(=O)[nH]3)nc(C)c2c1,-11.5%[0.335 µM],.,.
SMILES,HCV inh,VACV Venus inh,VACV mCherry inh
CCOc1ccc(NC(=S)N=Nc2c(O)[nH]c3ccccc23)cc1,12.6µM*,-16.1%,-19.7%
CC(C)(C=O)C1=CC(=O)c2ccccc2C1=O,7.08µM*,-13.4%,-27.3%
CN1CCN(CCC(=O)N2c3ccccc3Sc3ccc(C(F)(F)F)cc32)CC1,5.62µM*,-27.3%,-18.5%
O=C(NC1CCCC1)c1c[nH]c2ccc(S(=O)(=O)Nc3cccc(C(F)(F)F)c3)cc2c1=O,.,-7.8%,-3.3%
COc1ccc(C(=O)/C=C/c2cn(CN3CCN(C)CC3)c3ccccc23)cc1,8.91µM*,.,.
COc1ccc(OC)c2sc(N3CCCCC3)nc12,12.6µM*,.,.
COc1ccc(O)c(CN2CCC3(CCC(CNC(=O)c4ccco4)O3)CC2)c1 (stereo not drawn),.,-11.1%,-21.7%
O=C(Oc1nsnc1N1CCCCC1)N1CCOCC1,5.4%,?,14.1µM*
O=C1NC(=S)SC1=Cc1cccs1,10.1%,7.1%,-10.7%
Cc1nn(-c2ccccc2)nc1CNC(=O)CC(C)(C)C,4.7%,.,.
CCOc1ccc(NC(=O)c2c(NC(=O)c3ccncc3)sc3c2CCC(C(C)(C)C)C3)cc1 (stereo not drawn),.,-2.9%,-24.8%
O=C(Nc1cccc(C(F)(F)F)c1)c1cccn(Cc2ccc3c(c2)OC(F)(F)O3)c1=O,0.7%,.,.
COC(=O)c1c(-c2ccc(OC)cc2)sc2ccc(N3CCOCC3)cc12,12.6µM*,-7.8%,?
O=C(Nc1ccc(C(F)(F)F)cc1)c1cccn(Cc2ccc3c(c2)OC(F)(F)O3)c1=O,10µM*,.,.
COc1cc2c(cc1OC)C(c1ccccc1)NC(C)(C)C2 (stereo not drawn),10.2%,.,.
COc1cc2c(cc1OC)C(c1ccc(-c3cc(Cl)ccc3Cl)o1)=NCC2,?,-16.2%,-22.1%
CN1C/C(=C/c2ccncc2)C(=O)/C(=C/c2ccncc2)C1,16.3%,6.6%,-2.3%
Cc1ccc2c(c1)N(C(=O)CCC(=O)N1CCN(c3cccc(C)c3C)CC1)CCO2,10µM*,?,?
COc1ccc(C(=O)c2no[n+]([O-])c2C(=O)c2ccc(OC)cc2)cc1,?,0.0%,-5.6%
CCn1nc(C(=O)Nc2ccc(Cl)c(S(=O)(=O)N3CCOCC3)c2)c2ccccc2c1=O,11.2µM*,-14.0%,i
O=C(Nc1ccc(Cl)c(S(=O)(=O)Nc2ccccc2Cl)c1)c1cccs1,-7.0%,-14.3%,-15.8%
OCCN1CCN(CC/C=C2/c3ccccc3Sc3ccc(C(F)(F)F)cc32)CC1,0.891µM*,-28.6%,-15.7%
Cc1ccc(S(=O)(=O)N(C)C)cc1NC(=O)CN1C(=O)NC(Cc2c[nH]c3ccccc23)C1=O (stereo not drawn),2.1%,.,.
Cc1ccc(S(=O)(=O)N2CCCC(C(=O)N(Cc3cccs3)C3CC3)C2)cc1 (stereo not drawn),15.8µM*,-20.1%,?
CCOC(=O)c1c(NC(=O)CC)sc(C(=O)NC2CCCC2)c1C,-27.5%,-10.5%,-8.5%
SMILES,HCV inh,VACV Venus inh,VACV mCherry inh
CCOc1cccc(=NC2CCCCC2)c2c(C)n(C)c(C)c12,?,?,20µM*
OCCN1CCN(CCCN2c3ccccc3Sc3ccc(C(F)(F)F)cc32)CC1,?,?,-14.9%
COc1ccc(NC(=O)c2nn(C)cc2[N+](=O)[O-])cc1,0.0%,.,.
O=C(c1ccccc1NS(=O)(=O)c1ccc2c(c1)OCCO2)N1CCOCC1,10.7%,-3.2%,?
CC1CCN(C(C)C(=O)Nc2cc(S(=O)(=O)N3CCCCC3)ccc2Cl)CC1 (stereo not drawn),15.8µM*,-7.3%,-19.8%
CCCCCc1ccc(-c2cn(Cc3ccc4c(c3)C(=O)c3ccccc3C4=O)nn2)cc1,.,-13.0%,-17.1%
COc1cc(C2CC(=O)Nc3cc4c(cc32)OCCO4)cc(Br)c1OC (stereo not drawn),.,-29.8%[7.34 µM],?
CN1C/C(=C\c2ccc(N3CCOCC3)cc2)C(=O)/C(=C/c2ccc(N3CCOCC3)cc2)C1,11.2µM*,-0.3%,?
CCN(CC)c1nc2ccccc2nc1C(=O)Nc1cc(OC)c(OC)c(OC)c1,.,-9.5%,-12.4%
Cc1ccccc1-c1nn(-c2ccc(F)cc2F)cc1CNCCN(C)C,-15.6%,-3.4%,-8.6%
CNc1snc(C)c1C(=O)OCC(=O)Nc1ccc(C)cc1F,?,-12.6%,-0.1%
CC(C)(O)/C=C/C(=O)[C@](C)(O)C1[C@H](O)C[C@@]2(C)C3CC=C4C(C[C@H](O)[C@@H](O)C4(C)C)[C@]3(C)C(=O)C[C@]12C (stereo partly drawn),?,1.58µM*,?
CCCCNC(=O)C(CC)Sc1nc2ccccc2c(=O)n1CCc1ccc(OC)c(OC)c1 (stereo not drawn),.,-5.4%,-17.0%
Cc1ccc(Cn2nc(C)c(NC(=O)CSc3nc4c(c(C(F)(F)F)n3)CCc3ccccc3-4)c2C)cc1,?,-8.1%,-28.9%
COCCCOc1cc(NCc2ccccc2)c2ncn(C(C)C)c2c1,?,-20.4%,-22.2%
O=C(NCCc1ccc(Cl)cc1)C1CCN(S(=O)(=O)c2ccc(Br)s2)CC1,10µM*,-22.0%,-28.3%

# Bioassay records deposited in PubChem BioAssay by National Center for Advancing Translational Sciences (NCATS).
